CXXC DNA block: blocks binding of human MLL CXXC domain to DNA | Q03164 | MLL-CXXC / FITC-HOXA9 DNA fluorescence polarization | Potency, µM (series often up to 115 µM), for the others: at the top dose activity change, negative = inhibition, most hits filed as inhibitors | actives 0.037% (n = 290,000); active = well fitted inhibition curve with a large enough effect in the polarisation, with a control signal flat, not every such curve was filed as active; inconclusive = small, poorly fitted or top-dose-only effect, or effect the other way, or a change in a side signal; inactive = no such curve, though single readings can be large or run the other way; the % refers to the polarisation; note: potency is the fitted concentration of half-maximal effect
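Fluorescence polarization: 7 uM MLL-CXXC (stock) preincubated 5 min with compounds, then 50 nM fluorescein-HOX-A9 DNA (stock) added; 30 min ambient. Buffer 50 mM Tris-HCl pH 7.5, 50 mM NaCl, 1 mM DTT, 0.05% BSA.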
Menin-MLL FL inh: displaces fluorescein MLL peptide from human menin. 290,000 tested, under 10 active. Fluorescence polarization, fluorescein-MLL peptide displacement from menin. FP activity change, % at 61.4 µM. AID 1766; active = well fitted curve in the direction sought with a large enough effect in the polarisation, not every such curve was filed as active; inconclusive = small, poorly fitted or top-dose-only effect, or effect the other way, or a change in a side signal; inactive = no such curve, though single readings can be large or run the other way; the % refers to the polarisation; note: % of control where 0% means no effect
TexasRed fluor: counter-screen for TRb-SRC2 inhibitors: fluorescence interference; TRb/SRC2 Texas Red total fluorescence interference; Potency, µM (series often up to 106 µM), for the others: at the top dose fluorescence change, negative = quenching; actives 0.29% (n = 280,000); AID 1479; active = well fitted curve in either direction with a large enough effect; inconclusive = small, poorly fitted or top-dose-only effect; note: potency is the fitted concentration of half-maximal effect; % is set by controls: 0 for no effect and ±100 for the full control effect
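Human TRβ ligand-binding domain (0.6 uM) and Texas Red SRC2 peptide (20 nM) in Tris buffer with 1 uM T3 and 5% DMSO were incubated with pinned compound for 5 hr at ambient temperature. Total fluorescence was computed as S + 2P (555/632 nm).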
TRb-SRC2 inh: inhibitors of human thyroid hormone receptor beta-SRC2 interaction; TRbeta-SRC2 peptide binding, fluorescence polarization; receptor liganded with 1 µM T3; actives 0.065% (n = 280,000); Potency, µM (doses to about 106 µM), inactives show at the top dose activity change, negative = inhibition, actives largely listed as inhibitors; AID 1469; active = well fitted inhibition curve with a large enough effect; inconclusive = small, poorly fitted or top-dose-only effect, or effect the other way;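 note: potency is the fitted concentration of half-maximal effect; plate controls were bound peptide for no effect and peptide without receptor for full effect; nearly all actives have a fitted effect of over 50% in size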
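Assay buffer: 20 mM Tris-HCl, 100 mM NaCl, 10% glycerol, 1 mM EDTA, 0.01% NP-40, 1 mM DTT, 1 uM T3, 5% DMSO; TRb LBD 0.6 uM, Texas Red SRC2 20 nM; FP after 5 hr.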
RGS12 GoLoco inh: blocks human Gai1 binding to RGS12 GoLoco peptide, red readout; Potency, µM (doses to about 61.6 µM), for the others: top-dose activity, negative = inhibition, actives largely listed as inhibitors; actives 0.44% (n = 230,000); P63096; Gai1:RGS12 GoLoco peptide FP, rhodamine, 10 min; active = well fitted inhibition curve with a large enough effect, not every such curve was filed as active; inactive = no such curve, though single readings can be large or run the other way; note: potency is the fitted concentration of half-maximal effect; % is set by controls: 0 for no effect and ±100 for the full control effect; nearly all actives have a fitted effect of over 30% in size
Target sequence (P63096 whole entry, looked up): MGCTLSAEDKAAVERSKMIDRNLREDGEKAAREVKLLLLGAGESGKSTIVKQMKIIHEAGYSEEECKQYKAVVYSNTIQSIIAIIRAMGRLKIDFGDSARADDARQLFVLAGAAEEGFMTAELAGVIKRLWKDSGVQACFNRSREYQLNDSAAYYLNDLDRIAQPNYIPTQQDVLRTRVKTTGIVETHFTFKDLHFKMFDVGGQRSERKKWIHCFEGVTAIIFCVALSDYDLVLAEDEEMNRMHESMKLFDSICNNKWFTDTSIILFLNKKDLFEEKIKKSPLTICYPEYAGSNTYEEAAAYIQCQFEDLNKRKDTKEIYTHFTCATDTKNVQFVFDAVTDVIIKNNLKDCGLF
Menin MLL FP TR: displaces Texas Red mutant MLL peptide from human menin | Menin + Texas Red MLL mutant peptide, fluorescence polarization | O00255 | Potency, µM (highest dose often 61.6 µM), inactives show at the highest dose FP activity change, negative = inhibition, most hits filed as inhibitors | actives 0.23% (n = 270,000); active = well fitted inhibition curve with a large enough effect in the polarisation, with a control signal flat, not every such curve was filed as active; inconclusive = small, poorly fitted or top-dose-only effect, or effect the other way, or a change in a side signal; inactive = no such curve, though single readings can be large or run the other way; the % refers to the polarisation; note: potency is the fitted concentration of half-maximal effect; % of control where 0% means no effect
The depositor's hits bear a star; ? = inconclusive; · = no result given; ! = not confirmed by another sample; [ ] = another dose, or the depositor's remark. Only some compounds are listed: those with a hit (about 0.5% of all), similar ones and a draw of the others.

SMILES	CXXC DNA block	Menin-MLL FL inh	TexasRed fluor	TRb-SRC2 inh	RGS12 GoLoco inh	Menin MLL FP TR
COC(=O)CCC(=O)OC1(C)C(=O)C=C2C=C(C3CC3)N(CC(C)C)C=C2C1=O (stereo not drawn)	-9.8%	?	1.1%[11.2 µM]	9.1%[11.2 µM]	3.55µM*!	-27.8%[11.7 µM]
COc1ccc(-c2cc(C(F)(F)F)n3nc(C(=O)Nc4cccc(Cl)c4Cl)cc3n2)cc1OC	·	·	0.0355µM*[quencher]	-25.2%[53 µM]	·	·
CN(C(=S)Nc1cccnc1)c1ccc(O)cc1	-1.0%	3.1	-16.2%	35.5µM*	-14.3%	-4.2%
O=S(=O)(O)c1cc(O)c2c(N=Nc3ccc(Nc4ccccc4)c4c(S(=O)(=O)O)cccc34)cc(S(=O)(=O)O)cc2c1	?	2.2	20µM*[quencher]	15.2%	·	?
COC(=O)/C=C/c1cc(O)ccc1O	·	·	-4.5%	8.1%	2.82µM*	·
CCOc1ccc(NC(=O)N2CCC(CN3CCCCCC3)CC2)cc1	·	·	126µM*[quencher]	-29.3%	·	·
Cc1cc(NC(=O)N2CCC(CN3CCOCC3)CC2)ccc1Br	·	·	79.4µM*[quencher]	-16.9%	·	·
O=C(O)c1ccc2c(c1)C(=O)OC2=O	·	·	-0.2%[201 µM]	-2.6%[201 µM]	·	·
Nc1c(C(=O)O)ccc2c1C(=O)c1ccccc1C2=O	?	?	?	-17.2%	153.2%	?
COc1ccc(CNC(=O)Cc2coc3ccc(C)cc23)cc1	·	·	-8.0%	3.5%	·	·
O=C(Nc1ccc(C(=O)N2CCCCC2)cc1)c1nsc2ccccc12	·	·	-0.8%	-5.9%	·	·
Cc1ccc(/C=[N+](\[O-])c2ccc(N(C)C)cc2)c2nsnc12	-3.0%	?	39.8µM*[fluorescent]	35.5µM*	6.2%	?
O=C(Cn1c(=O)oc2cc(S(=O)(=O)N3CCCC3)ccc21)Nc1ccc(OC(F)(F)F)cc1	·	·	-1.1%	-9.3%	·	·
COc1cc2c3nnc(-c4ccccc4)c-3cn(Cc3ccccc3F)c2cc1OC	5.7%	?	-1.5%	-3.4%	0.0%	12.6µM*
CCOc1ccc2nc(N3CCCC(C(=O)NCCc4ccc(SC)cc4)C3)sc2c1 (stereo not drawn)	·	·	39.8µM*[quencher]	-11.8%	·	·
CCOC(=O)c1ccn(-c2nc(-c3cccc(OC)c3)cc(C(F)(F)F)n2)n1	·	·	0.0022µM*[quencher]	-10.1%	·	·
Cc1ccc(-n2nnnc2SCC(=O)NCCc2ccccc2)cc1C	·	·	0.7%	-0.6%	·	·
COc1ccccc1N1CCN(C(=O)CNS(=O)(=O)c2ccc(Br)s2)CC1	32.7%	-0.5	79.4µM*[quencher]	?	·	-19.4%
CCc1ccc(S(=O)(=O)c2cn(C)c3cc(N4CCCCC4C)c(F)cc3c2=O)cc1 (stereo not drawn)	·	·	112µM*[quencher]	-24.0%	·	·
CC1CCC(C(C)C)C(OCC(O)C[N+]2(C)CCCCC2)C1 (stereo not drawn)	-3.1%	-0.4	0.8%	0.8%	5.8%	-2.6%
Cc1ccc(-c2nc3n(n2)Cc2ccccc2-3)cc1	-19.3%	0.3	-1.9%	-8.5%	12.9%	13.5%
Cc1cccc(NC(=S)NC(=O)c2cc(-c3ccccc3)nc3ccccc23)c1	-1.4%	-0.6	-0.8%	-8.5%	7.7%	35.5µM*
CN(CCCCCC(=O)/C=N/O)Cc1ccccc1	2.0%	4.7	-4.9%	4.6%	4.9%	-7.5%
N=C1[C@@H](O)[C@]2(I)c3ccccc3N3C(=N)[C@H](O)[C@@H]4c5ccccc5N1[C@@H]4[C@@H]32	·	·	·	·	2.24µM*	·
CN(C)c1ccc(/C=C/C=C2/SC(=S)N(c3ccccc3)C2=O)cc1	1.3%	?	3.16µM*[fluorescent]	?	-6.6%	·
